Inconclusive results are not listed. Active and inactive are the calls of the source. Unless noted, calls come from the whole dose curve; as a rule, active = well fitted curve in the direction sought with a large enough effect in the repeat runs; inconclusive = weak or mixed curves; inactive = no such curve, though single readings can be large; an effect the other way counts as inactive or inconclusive. Where a SMILES comes first, the peptide text is derived from it.
Experiments:
[1] = target: Retinoic acid receptor RXR-alpha (Homo sapiens) (UniProt P19793); assay: qHTS assay to identify small molecule agonists of the RXR signaling pathway (AID 1159527; calls by dose curve; note: nearly all actives have a fitted effect of over 35% in size)
Sequence of Retinoic acid receptor RXR-alpha (Homo sapiens) (P19793 whole entry, looked up): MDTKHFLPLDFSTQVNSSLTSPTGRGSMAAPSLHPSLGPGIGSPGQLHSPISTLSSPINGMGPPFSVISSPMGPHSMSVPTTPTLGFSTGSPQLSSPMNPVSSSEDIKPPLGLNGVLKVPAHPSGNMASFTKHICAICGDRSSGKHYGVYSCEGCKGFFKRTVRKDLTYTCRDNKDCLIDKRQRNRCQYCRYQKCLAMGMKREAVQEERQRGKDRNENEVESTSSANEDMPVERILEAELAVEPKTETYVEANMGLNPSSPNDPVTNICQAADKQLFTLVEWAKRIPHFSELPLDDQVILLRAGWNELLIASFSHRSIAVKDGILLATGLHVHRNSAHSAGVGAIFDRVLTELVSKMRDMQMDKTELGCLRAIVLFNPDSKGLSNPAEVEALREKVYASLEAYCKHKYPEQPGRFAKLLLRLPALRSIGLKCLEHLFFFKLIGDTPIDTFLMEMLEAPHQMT
Method in brief: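 qHTS of the Tox21 10K library in GeneBLAzer RXR-alpha HEK 293T cells carrying a beta-lactamase reporter […]; 16 hr treatment, 9-cis retinoic acid as agonist control, FRET read-out.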

[2] = qHTS assay to identify small molecule agonists of the RXR signaling pathway - cell viability counter screen (AID 1159529); note: series mostly up to about 77 µM; nearly all actives have a fitted effect of over 50% in size
Method in brief: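 Cell viability is measured by CellTiter-Glo luminescence, 30 min at room temperature, in wells already read for beta-lactamase. Engineered HEK 293T cells (RXR-alpha-UAS-bla) are dosed 16 hr at 37 C. Tetraoctyl ammonium bromide serves as positive control.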

[3] = qHTS assay to identify small molecule antagonists of the retinoid acid receptor (RAR) signaling pathway - cell viability counter screen (AID 1159551); note: nearly all actives have a fitted effect of over 35% in size
Method in brief: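 ATP-based viability, C3RL4 cells, 6 h at 37 C with 1 uM final retinol co-added after compound; luminescence read 30 min post CellTiter-Glo, RT.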

[4] = qHTS assay to identify small molecule antagonists of the retinoic acid receptor (RAR) signaling pathway (AID 1159552; note: nearly all actives have a fitted effect of over 50% in size)
Method in brief: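 Quantitative HTS in C3RL4 RARE-luciferase reporter cells. Compounds were added with 1 uM (final) retinol; luminescence was read after 6 hr.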

[5] = qHTS assay to identify small molecule agonists of the retinoic acid receptor (RAR) signaling pathway (AID 1159553)
Method in brief: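 Quantitative high-throughput format: the Tox21 10K library was tested on C3RL4 RARE-luciferase cells for 6 hr at 37 C and 5% CO2, with luminescence measured after a 30 min room-temperature reagent step.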

[6] = qHTS assay to identify small molecule antagonists of the estrogen related receptor (ERR) signaling pathway from Tox21 library - cell viability counter screen (AID 1224834); note: nearly all actives have a fitted effect of over 30% in size
Method in brief: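 Compounds in DMSO were pinned onto ERR cells that had been incubated for 6 h, and the plates were held at 37 C for 17.5 h. CellTiter-Fluor reagent was then added and fluorescence was measured after 30 min.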

[7] = target: Luciferin 4-monooxygenase (Photinus pyralis) (UniProt P08659); assay: qHTS assay to identify small molecule inhibitors of firefly luciferase (AID 1224835); note: series mostly up to about 120 µM; nearly all actives have a fitted effect of over 25% in size
Sequence of Luciferin 4-monooxygenase (Photinus pyralis) (P08659 whole entry, looked up): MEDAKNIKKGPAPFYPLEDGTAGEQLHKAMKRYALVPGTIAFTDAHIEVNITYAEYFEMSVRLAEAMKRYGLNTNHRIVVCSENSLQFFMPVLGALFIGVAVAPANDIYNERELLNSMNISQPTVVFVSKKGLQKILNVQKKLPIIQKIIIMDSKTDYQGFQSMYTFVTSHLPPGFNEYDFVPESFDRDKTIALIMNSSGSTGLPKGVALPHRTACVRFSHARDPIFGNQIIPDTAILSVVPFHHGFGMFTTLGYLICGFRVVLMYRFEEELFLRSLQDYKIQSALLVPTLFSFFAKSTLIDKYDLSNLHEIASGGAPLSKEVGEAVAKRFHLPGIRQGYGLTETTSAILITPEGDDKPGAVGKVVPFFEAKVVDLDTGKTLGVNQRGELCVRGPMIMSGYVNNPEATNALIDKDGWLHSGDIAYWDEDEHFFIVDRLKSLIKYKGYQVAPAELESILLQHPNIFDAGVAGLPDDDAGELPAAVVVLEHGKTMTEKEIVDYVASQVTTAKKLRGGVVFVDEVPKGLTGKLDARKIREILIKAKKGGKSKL
Method in brief: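 Biochemical qHTS: compounds run as interplate titrations against purified firefly enzyme, with D-luciferin and ATP each at its KM concentration. Light output recorded by CCD imaging.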

[8] = qHTS assay to identify small molecule agonists of the constitutive androstane receptor (CAR) signaling pathway - cell viability counter screen (AID 1224836); note: series mostly up to about 92 µM; nearly all actives have a fitted effect of over 45% in size
Method in brief: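 Counter screen multiplexed with the CAR reporter readout: HepG2 cells co-transfected with hCAR and the CYP2B6-2.2kb construct receive a 15-concentration compound series and 0.75 uM PK11195 (final), then CellTiter-Fluor fluorescence is read after 23 h.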

[9] = target: Nuclear receptor subfamily 1 group I member 3 (Homo sapiens) (UniProt Q14994); assay: qHTS assay to identify small molecule antagonists of the constitutive androstane receptor (CAR) signaling pathway (AID 1224838);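 note: HepG2 cells stably expressing hCAR with CYP2B6 luciferase reporter stimulated by CITCO; nearly all actives have a fitted effect of over 40% in size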
Sequence of Nuclear receptor subfamily 1 group I member 3 (Homo sapiens) (Q14994 whole entry, looked up): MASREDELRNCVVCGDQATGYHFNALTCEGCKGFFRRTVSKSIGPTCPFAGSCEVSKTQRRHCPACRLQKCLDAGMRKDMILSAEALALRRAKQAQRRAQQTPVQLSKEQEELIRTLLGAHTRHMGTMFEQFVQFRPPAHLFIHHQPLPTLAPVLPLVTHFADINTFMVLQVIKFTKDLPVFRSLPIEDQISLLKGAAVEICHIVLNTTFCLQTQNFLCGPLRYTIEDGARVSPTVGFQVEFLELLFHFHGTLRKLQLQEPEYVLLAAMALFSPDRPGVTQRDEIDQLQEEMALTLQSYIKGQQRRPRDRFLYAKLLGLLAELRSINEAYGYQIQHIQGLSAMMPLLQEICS
Method in brief: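 Luminescence from a CYP2B6-2.2kb promoter reporter in hCAR-expressing HepG2 cells reflects CAR signaling. Cells received compounds at 15 concentrations and 50 nM CITCO (final), then incubated 24 h at 37 C/5% CO2.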

[10] = target: Nuclear receptor subfamily 1 group I member 3 (Homo sapiens) (UniProt Q14994); assay: qHTS assay to identify small molecule agonists of the constitutive androstane receptor (CAR) signaling pathway (AID 1224839); note: series mostly up to about 92 µM; nearly all actives have a fitted effect of over 15% in size
Method in brief: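 A 15-concentration quantitative screen uses HepG2 cells co-transfected stably with human CAR and CYP2B6-2.2kb reporter. Treatment lasts 24 h with 0.75 uM PK11195 final present; ONE-Glo luminescence is the signal.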

[11] = qHTS assay to identify small molecule antagonists of the estrogen related receptor signaling pathway with the pleiotropic PPARgamma coactivator (PGC) from Tox21 10K library - cell viability counter screen (AID 1224840; active = well fitted cell-killing curve with a large enough effect in the repeat runs, not every such curve was filed as active; note: nearly all actives have a fitted effect of over 40% in size)
Method in brief: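 Cell viability is measured by CellTiter-Fluor fluorescence in PGC/ERR cells that receive compounds after a 6-hour attachment period and are then incubated 17.5 hours at 37 C.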

[12] = target: Thyrotropin receptor (Homo sapiens) (UniProt P16473); assay: qHTS assay to identify small molecule agonists of the thyroid stimulating hormone receptor (TSHR) signaling pathway (AID 1224843; calls by dose curve; note: nearly all actives have a fitted effect of over 45% in size)
Sequence of Thyrotropin receptor (Homo sapiens) (P16473 whole entry, looked up): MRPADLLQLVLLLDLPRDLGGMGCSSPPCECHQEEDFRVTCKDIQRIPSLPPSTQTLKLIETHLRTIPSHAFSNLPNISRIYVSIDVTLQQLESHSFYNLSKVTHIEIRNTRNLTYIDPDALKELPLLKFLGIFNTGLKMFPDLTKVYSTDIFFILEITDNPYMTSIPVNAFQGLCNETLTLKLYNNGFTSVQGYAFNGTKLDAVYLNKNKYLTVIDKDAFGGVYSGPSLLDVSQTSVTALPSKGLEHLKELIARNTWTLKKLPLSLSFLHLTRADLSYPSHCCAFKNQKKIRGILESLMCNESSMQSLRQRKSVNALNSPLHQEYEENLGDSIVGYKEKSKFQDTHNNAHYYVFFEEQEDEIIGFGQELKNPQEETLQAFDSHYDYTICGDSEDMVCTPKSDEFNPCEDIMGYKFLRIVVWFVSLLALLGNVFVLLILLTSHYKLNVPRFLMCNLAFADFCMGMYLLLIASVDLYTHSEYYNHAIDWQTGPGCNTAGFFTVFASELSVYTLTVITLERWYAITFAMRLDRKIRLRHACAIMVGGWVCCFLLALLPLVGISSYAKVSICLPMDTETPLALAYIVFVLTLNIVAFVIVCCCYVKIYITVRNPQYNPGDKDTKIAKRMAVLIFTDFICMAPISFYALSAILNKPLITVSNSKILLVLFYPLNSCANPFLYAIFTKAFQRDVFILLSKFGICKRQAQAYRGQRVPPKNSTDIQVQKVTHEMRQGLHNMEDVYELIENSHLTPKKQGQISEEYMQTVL
Method in brief: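 Agonist-mode screen: TSHR HEK293 cells received test chemicals for half an hour at room temperature, then HTRF cAMP detection reagents for one hour prior to fluorescence measurement. Each chemical ran as a 15-concentration series, triplicated.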

[13] = qHTS assay to identify small molecule agonists of the hypoxia (HIF-1) signaling pathway - cell viability counter screen (AID 1224844; calls by dose curve; note: nearly all actives have a fitted effect of over 50% in size)
Method in brief: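 Viability counter screen: HRE-bla ME-180 cells plated 5 hrs before compound addition, treated 17 hrs at 37C and 5% CO2, then CellTiter-Glo added after the FRET reporter read; luminescence after 30 min.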

[14] = qHTS assay to identify small molecule agonists of H2AX (AID 1224845; active = well fitted activation curve with a large enough effect in the signal ratio in the repeat runs, not every such curve was filed as active; the % refers to the signal ratio)
Method in brief: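 Wild-type CHO-K1 cells, plated overnight, exposed 3hr at 37C to 15 concentrations (0.76% DMSO final). Lysed, then HTRF anti-pH2AX (S139) cryptate and anti-H2AX-d2 antibodies, 24 hr room temperature; 665/620 nm emission read.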

[15] = qHTS assay to identify small molecule agonists of the hypoxia (HIF-1) signaling pathway (AID 1224846; active = well fitted activation curve with a large enough effect in the signal ratio in the repeat runs, not every such curve was filed as active; the % refers to the signal ratio)
Method in brief: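 Agonist mode reporter screen. ME-180 cells stably expressing bla under HRE control received test compounds in DMSO for 17 hrs (37C, 5% CO2), and beta-lactamase activity was then detected with the CCF4-AM FRET substrate.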

[16] = qHTS assay to identify small molecule agonists of H2AX - cell viability counter screen (AID 1224847; calls by dose curve; note: top concentration of the series differs between compounds; nearly all actives have a fitted effect of over 30% in size)
Method in brief: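 We seed wild-type CHO-K1 cells overnight, treat them for 3 hr at 37C with compounds in 15-concentration series, and quantify remaining viability by CellTiter-Glo luminescence.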

[17] = qHTS assay to identify small molecule antagonists of the constitutive androstane receptor (CAR) signaling pathway - cell viability counter screen (AID 1224837); note: series mostly up to about 92 µM; nearly all actives have a fitted effect of over 45% in size
Method in brief: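 Cells are seeded, rested 4 hr at 37 C/5% CO2, dosed with compound (15-point series) and 50 nM CITCO, incubated a further 23 hr, and then CellTiter-Fluor reagent is added before fluorescence is read. The line is HepG2 with stable hCAR and CYP2B6-2.2kb.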

[18] = qHTS assay to identify small molecule antagonists of the estrogen related receptor signaling pathway with the pleiotropic PPARgamma coactivator (PGC) from Tox21 10K library (AID 1224841; call rule not given here; note: series mostly up to about 92 µM; actives are mostly falling curves and most rising ones were filed inactive; nearly all actives have a fitted effect of over 50% in size)
Method in brief: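 Cells stably carrying the PGC/ERR reporter, seeded at 2,000 per well, received pin-transferred compounds 6 h post-plating. Exposure lasted 18 h at 37 C. Signal: One-Glo luminescence.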

[19] = qHTS assay to identify small molecule agonists of the estrogen related receptor signaling pathway with the pleiotropic PPARgamma coactivator (PGC) from Tox21 10K library (AID 1224842); note: nearly all actives have a fitted effect of over 15% in size
Method in brief: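 PGC/ERR reporter cell line, 2,000 cells per well, incubated 6 h at 37 C before 23 nL compound in DMSO was added. After 18 h at 37 C, One-Glo luminescence read following 30 min at room temperature.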

[20] = qHTS assay to identify small molecule antagonists of the estrogen related receptor (ERR) signaling pathway from Tox21 library (AID 1224848); note: nearly all actives have a fitted effect of over 50% in size
Method in brief: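 Quantitative high-throughput format: ERR reporter cells (2,000/well) pre-incubated 6 h, treated 18 h at 37 C with compounds in DMSO alongside positive and negative controls, then read by ONE-Glo luminescence.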
% is set by controls: 0 for no effect and ±100 for the full control effect.

Cc1ccc(N)cc1S(=O)(=O)O
inactive: Potency [1] | outcome [2] | outcome [3] | outcome [4] | Potency [5] | outcome [6] | Potency [7] | outcome [8] | Potency [9] | Potency [10] | outcome [11] | outcome [12] | outcome [13] | outcome [14] | outcome [15] | outcome [16]

CC/C(C)=N\O[Si](C)(O/N=C(\C)CC)O/N=C(\C)CC
inactive: Potency [1] | outcome [2] | outcome [3] | outcome [4] | Potency [5] | outcome [6] | Potency [7] | outcome [8] | Potency [9] | Potency [10] | outcome [11] | outcome [12] | outcome [13] | outcome [14] | outcome [15] | outcome [16]

CC(=O)N[C@@H](CO)C(=O)N[C@@H](CC(=O)O)C(=O)N[C@@H](CCCCN)C(=O)N1CCC[C@H]1C(=O)O (Ac-SDKP-OH)
inactive: Potency [1] | outcome [2] | outcome [3] | outcome [4] | Potency [5] | outcome [6] | Potency [7] | outcome [8] | outcome [17] | Potency [9] | Potency [10] | outcome [13] | outcome [14] | outcome [15] | outcome [16]

Cc1cccc(Cl)c1
inactive: Potency [1] | outcome [2] | outcome [3] | outcome [4] | Potency [5] | outcome [6] | Potency [7] | outcome [8] | outcome [17] | Potency [9] | Potency [10] | outcome [14] | outcome [15] | outcome [16]

C=CCCCC
inactive: Potency [1] | outcome [2] | outcome [3] | outcome [4] | Potency [5] | outcome [6] | Potency [7] | outcome [8] | outcome [17] | Potency [9] | Potency [10] | outcome [12] | outcome [13] | outcome [14] | outcome [15] | outcome [16]

N[C@@H](CSCCCO)C(=O)O
inactive: activation [1] 12.4% [at 15.8 µM] | activity change, negative = cytotoxicity [2] -0.377% [at 15.8 µM] | activity change, negative = cytotoxicity [3] 5.07% [at 19 µM] | activity, negative = inhibition [4] 1.93% [at 19 µM] | Potency [5] | viability change, negative = cytotoxic [6] 1.22% [at 19 µM] | activity change, negative = inhibition [7] -1.72% [at 23.6 µM] | viability change, negative = cytotoxic [8] 3.99% [at 19 µM] | activity change, negative = cytotoxicity [17] 10% [at 19 µM] | activity, negative = inhibition [9] 5.4% [at 19 µM] | activation [10] 0.0803% [at 19 µM] | activity change, negative = cytotoxicity [13] 0.058% [at 15.8 µM] | activation (H2AX phosphorylation) [14] 1.1% [at 31.6 µM] | activation [15] -1.56% [at 15.8 µM] | activity change, negative = cytotoxicity [16] -1.29% [at 31.6 µM]

COC(C)(OC)OC
inactive: Potency [1] | outcome [2] | outcome [3] | outcome [4] | Potency [5] | outcome [6] | Potency [7] | outcome [8] | outcome [17] | Potency [9] | Potency [10] | outcome [12] | outcome [13] | outcome [14] | outcome [15] | outcome [16]

O=C(NCN1CCOCC1)c1cnccn1
inactive: Potency [1] | outcome [2] | outcome [3] | outcome [4] | Potency [5] | outcome [6] | Potency [7] | outcome [8] | outcome [17] | Potency [9] | Potency [10] | outcome [11] | outcome [14] | outcome [15] | outcome [16]

Cn1c(=O)c2c(ncn2CCO)n(C)c1=O
inactive: Potency [1] | outcome [2] | outcome [3] | outcome [4] | Potency [5] | outcome [6] | Potency [7] | outcome [8] | outcome [17] | Potency [9] | Potency [10] | outcome [11] | outcome [14] | outcome [16]

O=Cc1ccccc1Cl
inactive: Potency [1] | outcome [2] | outcome [3] | outcome [4] | Potency [5] | outcome [6] | Potency [7] | outcome [8] | Potency [9] | Potency [10] | outcome [11] | outcome [18] | outcome [19] | outcome [13] | outcome [14] | outcome [15] | outcome [16] | Potency [20]

C=CCCCCCCCC
inactive: Potency [1] | outcome [2] | outcome [3] | outcome [4] | Potency [5] | outcome [6] | Potency [7] | outcome [8] | outcome [17] | Potency [9] | Potency [10] | outcome [11] | outcome [14] | outcome [15] | outcome [16]

CC(=O)C(C)O (stereo unspecified)
inactive: Potency [1] | outcome [2] | outcome [3] | outcome [4] | Potency [5] | outcome [6] | Potency [7] | outcome [8] | outcome [17] | Potency [9] | Potency [10] | outcome [12] | outcome [14] | outcome [15] | outcome [16]

CC(C)OC(=O)CCC(=O)OC(C)C
inactive: Potency [1] | outcome [2] | outcome [3] | outcome [4] | Potency [5] | outcome [6] | Potency [7] | outcome [8] | Potency [9] | Potency [10] | outcome [11] | outcome [12] | outcome [13] | outcome [14] | outcome [15] | outcome [16]

CC(=O)CC(=O)Nc1ccc(C)cc1C
inactive: Potency [1] | outcome [2] | outcome [3] | outcome [4] | Potency [5] | outcome [6] | Potency [7] | outcome [8] | outcome [17] | Potency [9] | Potency [10] | outcome [13] | outcome [14] | outcome [15] | outcome [16]

Reference: PubChem BioAssay (Tox21)
